Data: PubChem BioAssay (EPA / NIEHS)
Active and inactive are the calls of the source. How the source made its calls: active means hit-call score of the fitted dose curve at least 0.9, where 1 is the maximum; inactive means score below 0.9.

How the values were obtained:
Conditions in all cases: mRNA level, 48 h; actives raise or lower the signal
[1] = read-out: Glutamate-cysteine ligase catalytic (GCLC), GCLC (gene 2729); assay: LTEA_HepaRG_GCLC: Life Technologies and Expression Analysis (LTEA) Assay for Glutamate-cysteine ligase catalytic (GCLC) using HepaRG (AID 2283498)
Method in brief: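 Read-out is GCLC transcript level by Fluidigm-based TaqMan qRT-PCR, normalized to three housekeeping genes and fitted in both directions relative to 0.5% DMSO. Human HepaRG cells received chemicals for 48 h, up to 100 uM.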

[2] = read-out: growth arrest and DNA damage 45 (GADD45G), GADD45G (gene 10912); assay: LTEA_HepaRG_GADD45G: Life Technologies and Expression Analysis (LTEA) Assay for growth arrest and DNA damage 45 (GADD45G) using HepaRG (AID 2283499)
Method in brief: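 Concentration-response in HepaRG: 48 h dosing, 0.5% DMSO, highest level 100 uM. GADD45G expression by qRT-PCR, normalised to endogenous controls; bidirectional fit to DMSO.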

[3] = read-out: Glutamate-cysteine ligase regulatory (GCLM), GCLM (gene 2730); assay: LTEA_HepaRG_GCLM: Life Technologies and Expression Analysis (LTEA) Assay for Glutamate-cysteine ligase regulatory (GCLM) using HepaRG (AID 2283500)
Method in brief: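 Human liver HepaRG cultures receive test chemicals for 48 hours at up to 100 uM in 0.5% DMSO. GCLM expression is measured by qRT-PCR and analysed for increases or decreases against vehicle.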

[4] = read-out: Glutathione S-transferase M3 (GSTM3), GSTM3 (gene 2947); assay: LTEA_HepaRG_GSTM3: Life Technologies and Expression Analysis (LTEA) Assay for Glutathione S-transferase M3 (GSTM3) using HepaRG (AID 2283501)
Method in brief: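 Expression of GSTM3 is determined by qRT-PCR in human liver HepaRG cells treated 48 h with an 8-point half-log range from 100 uM in 0.5% DMSO.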

[5] = read-out: Heat shock 70 kDa protein 1 (HSPA1A), gene 3303; assay: LTEA_HepaRG_HSPA1A: Life Technologies and Expression Analysis (LTEA) Assay for Heat shock 70 kDa protein 1 (HSPA1A) using HepaRG (AID 2283502)
Method in brief: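 HSPA1A induction in human HepaRG liver cells is measured after 48 h of chemical treatment (100 uM maximum, 0.5% DMSO vehicle). Expression comes from qRT-PCR normalized to endogenous controls.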

[6] = read-out: Hypoxia-inducible factor 1-alpha (Homo sapiens) (UniProt Q16665); assay: LTEA_HepaRG_HIF1A: Life Technologies and Expression Analysis (LTEA) Assay for Hypoxia-inducible factor 1 (HIF1A) Trancription factor using HepaRG (AID 2283503);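 further: HIF1A transcript by TaqMan qRT-PCR normalized to ACTB GAPDH and POLR2A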
Method in brief: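 HepaRG, 48 h exposure, 8-pt half-log series from 100 uM, 0.5% DMSO vehicle, duplicates. Readout: HIF1A transcript by qRT-PCR (Fluidigm array), housekeeping-normalised. Bidirectional curve fit vs DMSO baseline.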

[7] = read-out: 3-Hydroxy-3-Methylglutaryl-CoA Synthase 2 (HMGCS2), HMGCS2 (gene 3158); assay: LTEA_HepaRG_HMGCS2: Life Technologies and Expression Analysis (LTEA) Assay for 3-Hydroxy-3-Methylglutaryl-CoA Synthase 2 (HMGCS2) using HepaRG (AID 2283504)
Method in brief: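 This steatosis marker was read as HMGCS2 mRNA change in HepaRG cells treated 48 h with up to 100 uM chemical. Normalisation used housekeeping genes; activity in either direction was fitted relative to 0.5% DMSO vehicle.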

[8] = read-out: HGF (gene 3082); assay: LTEA_HepaRG_HGF: Life Technologies and Expression Analysis (LTEA) Assay for Hepatocyte Growth Facto (HGF) using HepaRG (AID 2283505)
Method in brief: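 Using HepaRG monolayers kept in 0.5% DMSO, chemicals were tested in duplicate over eight half-log concentrations from 100 uM for 48 h. Endpoint: HGF mRNA change relative to DMSO, normalized to ACTB/GAPDH/POLR2A.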

[9] = read-out: Intercellular Adhesion Molecule 1 (ICAM1), ICAM1 (gene 3383); assay: LTEA_HepaRG_ICAM1: Life Technologies and Expression Analysis (LTEA) Assay for Intercellular Adhesion Molecule 1 (ICAM1) using HepaRG (AID 2283507)
Method in brief: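 Using the human liver line HepaRG, compounds are tested in duplicate over 48 h at concentrations up to 100 uM. Expression is determined by TaqMan qRT-PCR, normalized to endogenous controls, and analysed relative to 0.5% DMSO vehicle.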

[10] = read-out: Insulin-like growth factor-binding protein 1 (IGFBP1), IGFBP1 (gene 3484); assay: LTEA_HepaRG_IGFBP1: Life Technologies and Expression Analysis (LTEA) Assay for Insulin-like growth factor-binding protein 1 (IGFBP1) using HepaRG (AID 2283508)
Method in brief: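 HepaRG, 48 h, 8 conc. (max 100 uM, half-log), duplicates, 0.5% DMSO. Readout: TaqMan qRT-PCR, ACTB/GAPDH/POLR2A normalisation. Fit: bidirectional vs DMSO.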

[11] = read-out: Interleukin 6 (IL6), IL6 (gene 3569); assay: LTEA_HepaRG_IL6: Life Technologies and Expression Analysis (LTEA) Assay for Interleukin 6 (IL6) using HepaRG (AID 2283509)
Method in brief: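 HepaRG, ~100,000 cells/well, 48 h pre-culture; serum-free induction medium; cmpd 8-pt half-log from 100 uM, 0.5% DMSO, duplicate, 48 h. Lysis in RLT, TaqMan qRT-PCR; gain or loss vs DMSO.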

[12] = read-out: Interleukin 6 Receptor (IL6R), IL6R (gene 3570); assay: LTEA_HepaRG_IL6R: Life Technologies and Expression Analysis (LTEA) Assay for Interleukin 6 Receptor (IL6R) using HepaRG (AID 2283510);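 on AC50: differentiated human HepaRG liver cells in serum-free induction medium; TaqMan qRT-PCR signal normalized to ACTB GAPDH and POLR2A housekeeping genes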
Method in brief: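 Concentration-response in human liver HepaRG cells: eight concentrations from 100 uM downward by half-logs, 48 h exposure, 0.5% DMSO vehicle. IL6R mRNA change measured by qRT-PCR and fitted in both directions relative to vehicle.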

[13] = read-out: Potassium channel subfamily K member 1 (KCNK1), KCNK1 (gene 3775); assay: LTEA_HepaRG_KCNK1: Life Technologies and Expression Analysis (LTEA) Assay for Potassium channel subfamily K member 1 (KCNK1) using HepaRG (AID 2283511)
Method in brief: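 Gain or loss of KCNK1 mRNA is the read-out, quantified by qRT-PCR against three housekeeping genes after 48 h chemical treatment of human HepaRG liver cells. Concentrations ran from 100 uM downward in half-log steps, vehicle 0.5% DMSO.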

[14] = read-out: Keratin 19 (KRT19), KRT19 (gene 3880); assay: LTEA_HepaRG_KRT19: Life Technologies and Expression Analysis (LTEA) Assay for Keratin 19 (KRT19) using HepaRG (AID 2283512)
Method in brief: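 Readout is qRT-PCR of KRT19 mRNA, normalized to ACTB, GAPDH and POLR2A, from HepaRG cells treated 48 h with eight-point half-log dilutions topping at 100 uM. Activity in either direction is scored relative to 0.5% DMSO vehicle.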

[15] = read-out: JUN Transcription Factor, JUN (gene 3725); assay: LTEA_HepaRG_JUN: Life Technologies and Expression Analysis (LTEA) Assay for JUN Transcription Factor using HepaRG (AID 2283513)
Method in brief: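 Human HepaRG liver cells receive test chemicals in 0.5% DMSO for 48 h across an eight-point range topping at 100 uM. Expression changes in JUN are scored in both directions against the DMSO vehicle.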

[16] = read-out: Lipoprotein lipase (LPL), LPL (gene 4023); assay: LTEA_HepaRG_LPL: Life Technologies and Expression Analysis (LTEA) Assay for Lipoprotein lipase (LPL) using HepaRG (AID 2283515)
Method in brief: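 Read-out is LPL transcript level by qRT-PCR, normalized to three housekeeping genes and fitted bidirectionally against the DMSO control. Human HepaRG cells received chemicals for 48 h at up to 100 uM.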

[17] = read-out: MicroRNA 122 (MIR122), gene 406906; assay: LTEA_HepaRG_MIR122: Life Technologies and Expression Analysis (LTEA) Assay for MicroRNA 122 (MIR122) using HepaRG (AID 2283516); further: the transcript read is the microRNA miR-122
Method in brief: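 HepaRG, 48 h exposure, 8-pt half-log from 100 uM, 0.5% DMSO; TaqMan qRT-PCR; bidirectional fit vs DMSO.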

[18] = read-out: matrix metalloproteinase-10 (MMP10), MMP10 (gene 4319); assay: LTEA_HepaRG_MMP10: Life Technologies and Expression Analysis (LTEA) Assay for matrix metalloproteinase-10 (MMP10) using HepaRG (AID 2283517)
Method in brief: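 Gain or loss of MMP10 mRNA is fitted relative to the 0.5% DMSO vehicle. The human hepatic line HepaRG receives a 48-hour serum-free exposure, in duplicate, with a maximum concentration of 100 uM.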

[19] = read-out: MYC, MYC (gene 4609); assay: LTEA_HepaRG_MYC: Life Technologies and Expression Analysis (LTEA) Assay for MYC using HepaRG (AID 2283518)
Method in brief: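 Expression changes were scored by TaqMan qRT-PCR with ACTB, GAPDH and POLR2A normalization. Cultures in serum-free induction medium received duplicate 8-point concentration series, highest 100 uM, for 48 h; DMSO (0.5%) served as baseline.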

[20] = read-out: Insulin Like Growth Factor 1 (IGF1), IGF1 (gene 3479); assay: LTEA_HepaRG_IGF1: Life Technologies and Expression Analysis (LTEA) Assay for Insulin Like Growth Factor 1 (IGF1) using HepaRG (AID 2283506)
Method in brief: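 Using human HepaRG liver cells, IGF1 transcript induction or suppression is measured 48 h after dosing across eight concentrations capped at 100 uM. Values derive from bidirectional concentration-response fitting with DMSO as baseline.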

Measured: AC50

Sequence of Hypoxia-inducible factor 1-alpha (Homo sapiens) (Q16665 whole entry, looked up): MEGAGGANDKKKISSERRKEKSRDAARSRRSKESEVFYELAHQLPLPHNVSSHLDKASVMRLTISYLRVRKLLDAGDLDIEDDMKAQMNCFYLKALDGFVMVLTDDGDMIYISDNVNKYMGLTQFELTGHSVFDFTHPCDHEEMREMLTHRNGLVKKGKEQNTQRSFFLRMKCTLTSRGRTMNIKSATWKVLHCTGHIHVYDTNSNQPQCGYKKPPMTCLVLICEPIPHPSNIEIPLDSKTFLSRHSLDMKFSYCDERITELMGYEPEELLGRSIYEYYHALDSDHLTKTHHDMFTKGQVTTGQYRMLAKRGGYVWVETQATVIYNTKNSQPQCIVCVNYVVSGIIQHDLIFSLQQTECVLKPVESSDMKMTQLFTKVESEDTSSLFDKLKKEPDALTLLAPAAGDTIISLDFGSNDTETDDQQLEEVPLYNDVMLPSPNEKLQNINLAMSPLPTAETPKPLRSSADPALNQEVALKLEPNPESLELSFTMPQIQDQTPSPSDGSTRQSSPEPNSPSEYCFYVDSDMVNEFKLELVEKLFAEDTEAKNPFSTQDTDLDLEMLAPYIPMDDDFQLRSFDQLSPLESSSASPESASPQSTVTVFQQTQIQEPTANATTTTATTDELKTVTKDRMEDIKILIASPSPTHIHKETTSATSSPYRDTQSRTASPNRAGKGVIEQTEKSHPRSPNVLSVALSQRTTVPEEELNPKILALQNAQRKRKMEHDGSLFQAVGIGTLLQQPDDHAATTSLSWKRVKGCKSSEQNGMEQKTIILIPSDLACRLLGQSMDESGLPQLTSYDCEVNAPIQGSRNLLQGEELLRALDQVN

CCCCCCCCCCCCOS(=O)(=O)O
inactive: [1] | [2] | [3] | [4] | [6] | [8] | [9] | [11] | [13] | [16] | [19]
active: [5] 50 µM | [7] 86.6 µM | [10] 79.1 µM | [12] 93.1 µM | [14] 79.9 µM | [15] 50 µM | [17] 86.2 µM | [18] 70.2 µM

CCCCCCCCCCCCCCC
inactive: [1] | [2] | [3] | [4] | [5] | [6] | [7] | [8] | [20] | [9] | [10] | [11] | [12] | [13] | [14] | [15] | [16] | [17] | [18] | [19]

OCC(CO)(CBr)CBr
inactive: [1] | [2] | [3] | [4] | [5] | [6] | [7] | [8] | [20] | [9] | [10] | [11] | [12] | [13] | [14] | [15] | [16] | [17] | [18] | [19]

N=C(N)c1ccc(OCCCCCOc2ccc(C(=N)N)cc2)cc1
active: [1] 27.9 µM | [2] 4.37 µM | [4] 5.05 µM | [5] 26.5 µM | [6] 4.28 µM | [7] 7.77 µM | [8] 13.8 µM | [20] 11.1 µM | [9] 10.9 µM | [10] 3.52 µM | [11] 9.85 µM | [12] 29.3 µM | [14] 31 µM | [15] 12.6 µM | [16] 68.9 µM | [17] 3.63 µM | [18] 26.1 µM | [19] 3.56 µM
inactive: [3] | [13]
